Test results as given in PubChem BioAssay AID1159580 (chemical genetic matrix, 2015).
Screen size: about 5,500 compounds; about 2,000 (36%) were called active. Another 18% or so got no clear call; they are omitted. No stated cut-off is given here; in the data, active means normalized growth mostly below about 0.91 (no sharp cut-off); inconclusive means no clear call, values can overlap the other calls; inactive means mostly above about 0.92. The list shows a part of the results.

Assay: chemical genetic growth profiling, strain panel (AID 1159580);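 further: tested at 20 µM; growth read once vehicle control cultures reached saturation at 30 °C; 1 = growth at the plate median or of vehicle wells; lower values mean less growth of the strain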
Conditions: S. cerevisiae deletion strains, growth OD
[1] = locus YDR150W, strain NUM1, hits give low values
[2] = locus YGR078C, strain PAC10, hits give low values
[3] = locus YNL153C, strain GIM3, hits give low values
[4] = locus YNL322C, strain KRE1, hits give low values
[5] = locus YPL055C, strain LGE1, hits give low values
[6] = locus YPL241C, strain CIN2, hits give low values

Measured: normalized growth

COc1ccccc1N1CCN(Cc2ccc(F)cc2)CC1
inactive: locus YAL013W, strain DEP1, hits give low values 1.02 | locus YBR229C, strain ROT2, hits give low values 0.993 | locus YCL061C, strain MRC1, hits give low values 1 | locus YDL101C, strain DUN1, hits give low values 0.992 | [1] 1.02 | locus YEL061C, strain CIN8, hits give low values 1.01 | [2] 1.01 | locus YHR030C, strain SLT2, hits give low values 1.06 | locus YHR087W, strain rtc3, hits give low values 1.01 | locus YJL187C, strain SWE1, hits give low values 1.02 | locus YJR043C, strain POL32, hits give low values 1.01 | locus YJR075W, strain HOC1, hits give low values 0.983 | locus YKL190W, strain CNB1, hits give low values 1.02 | locus YLR039C, strain RIC1, hits give low values 0.987 | locus YLR058C, strain SHM2 (second series), hits give low values 1.02 | locus YLR085C, strain ARP6, hits give low values 1.04 | locus YLR262C, strain YPT6, hits give low values 1.01 | locus YML094W, strain GIM5, hits give low values 1 | locus YMR219W, strain ESC1, hits give low values 1.01 | locus YMR263W, strain SAP30, hits give low values 1.01 | locus YNL128W, strain TEP1, hits give low values 1.02 | [3] 0.997 | locus YNL298W, strain CLA4 (second series), hits give low values 1.05 | [4] 1 | locus YNR030W, strain Alg12, hits give low values 1.04 | [5] 1 | [6] 0.998 | locus YPR135W, strain CTF4, hits give low values 1

c1ccc2c(N3CCNCC3)cccc2c1
inactive: locus YAL040C, strain CLN3, hits give low values 1.03 | locus YCL061C, strain MRC1 (second series), hits give low values 1 | [1] 0.994 | locus YDR363W, strain ESC2, hits give low values 0.999 | locus YER002W, strain NOP16, hits give low values 1.01 | [2] 0.993 | locus YGR229C, strain SMI1, hits give low values 1.02 | locus YMR307W, strain GAS1, hits give low values 0.99 | [3] 0.991 | locus YNL175C, strain NOP13, hits give low values 1.01 | locus YNL197C, strain WHI3, hits give low values 0.997 | locus YNL224C, strain SQS1, hits give low values 1.01 | [4] 1.01 | locus YOR083W, strain WHI5 (second series), hits give low values 1 | [5] 1.02 | [6] 1
